Where “and” joins values, the source holds several entries; their conditions need not be identical. Equal values may be shown once. Calls of active or inactive are those of the source. Rule for the calls: active = hit-call score of the fitted dose curve at least 0.9, where 1 is the maximum; inactive = score below 0.9.
test: ATG_PXRE_CIS: Attagene CIS-FACTORIAL HepG2 Assay for human Pregnane X Receptor Element (PXRE) (AID 2282957); settings: HepG2 Attagene CIS-FACTORIAL PXRE reporter, mRNA; actives raise or lower the signal
In short: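 HepG2 cells transiently transfected with cis-element-driven multiplexed reporter units; after 24 h chemical exposure, reporter mRNA measured by RT-PCR, 6-FAM labelling, HpaI digestion and capillary electrophoresis. Bidirectional fitting relative to DMSO.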

| Structure (SMILES) | outcome | AC50 |
| --- | --- | --- |
| O=C1OC(=O)C(F)(F)C1(F)F | inactive |  |
| CCCCc1ccc2ccccc2c1S(=O)(=O)O |  | 2.52 µM (active) |
| Oc1c(Cl)cc(Cl)cc1Sc1cc(Cl)cc(Cl)c1O |  | 3.03 µM (active) |
| CCOC(C)=O | inactive |  |
| CCc1cccc(CC)c1N(COC)C(=O)CS(=O)(=O)O |  | 3.8 µM (active) |
| N=C(N)c1ccc(OCCCCCOc2ccc(C(=N)N)cc2)cc1 |  | 57.2 µM (active) |
| CCCCCCCCCCCCCCCC(=O)OC | inactive |  |
| O=C(O)CN(CCCN(CC(=O)O)CC(=O)O)CC(=O)O | inactive |  |
| CCC1CO1 (configuration not stated) | inactive |  |
| CC=O | inactive |  |
| Cc1cc(Cc2cc(C)cc(C(C)(C)C)c2O)c(O)c(C(C)(C)C)c1 |  | 0.0497 µM (active) |
| O=C(F)C(F)(F)C(F)(F)C(F)(F)C(=O)F | inactive |  |
| CCOC(OCC)C(=O)c1ccccc1 |  | 36.8 µM (active) |
| O=C1c2ccc(O)c(O)c2C(=O)c2c(O)ccc(O)c21 |  | 13.5 µM (active) |
| CCc1cccc(CC)c1NC(=O)C(=O)O | inactive |  |
| OCC(CO)(CBr)CBr | inactive |  |
| CCOCCOCC | inactive |  |
| OCC(F)(F)C(F)(F)C(F)(F)C(F)(F)C(F)(F)C(F)(F)C(F)(F)C(F)(F)C(F)(F)C(F)(F)C(F)(F)F | inactive |  |
| CCOC(=O)c1nc(C(Cl)(Cl)Cl)n(-c2ccc(Cl)cc2Cl)n1 |  | 2.06 µM (active) |

| Structure (SMILES) | outcome | AC50 |
| --- | --- | --- |
| CC(C)c1c(C(=O)Nc2ccccc2)c(-c2ccccc2)c(-c2ccc(F)cc2)n1CC[C@@H](O)C[C@@H](O)CC(=O)O |  | 5.31 µM (active) and 12.2 µM (active) |
| C[C@]12CC[C@@H]3c4ccc(O)cc4CC[C@H]3[C@@H]1C[C@@H](O)[C@@H]2O | inactive |  |
| FC(OC(F)(F)C(F)(F)C(F)(F)F)C(F)(F)F (configuration not stated) | inactive |  |
| CCC(=O)O | inactive |  |
| Oc1cccc2c(O)cccc12 |  | 27.1 µM (active) |
| CC1=NN(c2ccccc2)C(=O)C1 |  | 66.2 µM (active) and 60 µM (active) |
| Nc1ccc(O)c(C(=O)O)c1 | inactive |  |
| O=C(C=C(O)C(F)(F)F)C(F)(F)F |  | 99 µM (active) |
| CCCCCC(C)OC(=O)COc1ccc(Cl)c2cccnc12 (configuration not stated) |  | 7.22 µM (active) |
| COc1cccc(O)c1 | inactive |  |
| O=C(F)C(F)(F)C(F)(F)C(F)(F)C(F)F | inactive |  |
| O=C(Nc1cccc([N+](=O)[O-])c1)c1cc2ccccc2cc1O |  | 6.79 µM (active) |
| O=P(O)(O)CCC(F)(F)C(F)(F)C(F)(F)C(F)(F)C(F)(F)C(F)(F)C(F)(F)C(F)(F)F | inactive |  |
| CCOC=O | inactive |  |
| Oc1ccc(Cc2ccccc2O)cc1 |  | 46 µM (active) |
| O=CC(F)(F)C(F)(F)C(F)(F)C(F)F | inactive |  |
| CCCCCCCCCCCC[N+](C)(C)CCCCCCCCCCCC | inactive |  |
| CCc1ccccc1O |  | 10.8 µM (active) |

— PubChem BioAssay (EPA / NIEHS)
